# Data: the supplement of paper PMC10981050
# Values joined by “and” are separate entries in the source; they are usually repeats but may differ in a detail not shown here. Equal values may be shown once. Where a name gives a salt, the structure may show the parent alone.
# What was measured:
# Test in all cases: cell viability relative to vehicle control; higher = less cytotoxic
# Details in all cases: 10 µM
# K562 = system: K562
# In short: (§1)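 Screening covered the Selleck bioactive, kinase and epigenetic probe libraries, less identity-inconsistent compounds, on CRISPR-edited mutant clones and isogenic wild-type clones of four leukaemia lines. Cells, at 2000 per well in 50 µL medium, received a single 10 µM acoustically dispensed dose. After 48 h the supernatant was removed and CellTiter-Glo luminescence was read. Viability was analysed in Genedata Screener as percent of the on-plate vehicle control.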
# MARIMO = system: MARIMO
# In short: as §1
# MOLM14 = system: MOLM14
# In short: as §1
# OCI-AML2 = system: OCI-AML2
# In short: as §1
SMILES,cell viability (K562; SRSF2 genotype: SRSF2 P95H/wt),cell viability (K562; SRSF2 genotype: SRSF2 wt/wt) [%],cell viability (MARIMO; SRSF2 genotype: SRSF2 P95H/wt) [%],cell viability (MARIMO; SRSF2 genotype: SRSF2 wt/wt) [%],cell viability (MOLM14; SRSF2 genotype: SRSF2 P95H/wt) [%],cell viability (MOLM14; SRSF2 genotype: SRSF2 wt/wt) [%],cell viability (OCI-AML2; SRSF2 genotype: P95H/wt) [%],cell viability (OCI-AML2; SRSF2 genotype: wt/wt) [%]
C[C@H](CCC(=O)NCCS(=O)(=O)O)[C@H]1CC[C@H]2[C@@H]3[C@@H](O)C[C@@H]4C[C@H](O)CC[C@]4(C)[C@H]3CC[C@]12C [Tauroursodeoxycholic Acid],102%,99,99.4,108,107,103,95.8,114
CN[C@@H](C)C(=O)N[C@H](C(=O)N1CCC[C@H]1C(=O)N[C@H]1c2ccccc2C[C@H]1OCC#CC#CCO[C@@H]1Cc2ccccc2[C@@H]1NC(=O)[C@@H]1CCCN1C(=O)[C@@H](NC(=O)[C@H](C)NC)C1CCCCC1)C1CCCCC1,0.57% and 0.73%,0.61,0.76,0.89,0.51,0.62,0.56,0.58
O=C(O)CNC(=O)c1nc(Cl)c2ccccc2c1O,84.7% and 85.9%,81.2,80.5,91.2,80.2,89.1,95.8,89.8
COc1ccc(-c2oc3c(CC=C(C)C)c(O[C@@H]4O[C@H](CO)[C@@H](O)[C@H](O)[C@H]4O)cc(O)c3c(=O)c2O[C@@H]2O[C@@H](C)[C@H](O)[C@@H](O)[C@H]2O[C@@H]2OC[C@@H](O)[C@H](O)[C@H]2O)cc1 [Epmedin B],103% and 99.7%,102,105,93,110,102,103,99.5
O=C1NC(=NCc2cccs2)S/C1=C\c1ccc2ncccc2c1,92% and 98.2%,98.2,50.9,77.9,37,41.1,53.8,57.1
O=C1CN(/N=C/C=C/c2ccc([N+](=O)[O-])o2)C(=O)N1 [Furagin],105% and 103%,104,93.7,107,105,108,101,108
N/C(=N\N=C\c1ccc(Cl)cc1)N/N=C/c1ccc(Cl)cc1 [Robenidine Hydrochoride],70.9% and 65.6%,67.4,65.7,67.8,59.2,65.9,60.2,73.3
COc1ccc([C@@H]2OC[C@H]3[C@@H]2CO[C@@H]3c2ccc3c(c2)OCO3)cc1OC [Fargesin],87.8% and 91.3%,92.7,84.8,86,97.2,94.5,88.6,80.4
Cc1c(C)c2c(c(C)c1OC(=O)CCC(=O)OCCOCCOCCO)CCC(C)(CCCC(C)CCCC(C)CCCC(C)C)O2 (configuration not stated) [Tocofersolan],78.2% and 80.7%,92.4,80.3,63.5,87.2,97.2,59.5,77.4
CC[C@H](NC(=O)[C@H](C)NC)C(=O)N1C[C@@H](O)C[C@H]1Cc1c(-c2[nH]c3cc(F)ccc3c2C[C@@H]2C[C@H](O)CN2C(=O)[C@H](CC)NC(=O)[C@H](C)NC)[nH]c2cc(F)ccc12,97.7% and 102%,99.4,78.6,93.4,61.6,65.4,103,107
Cc1ccc(-c2cc(C(F)(F)F)nn2-c2ccc(S(N)(=O)=O)cc2)cc1 [Celecoxib],94.3% and 106%,94.1,99.1,104,101,101,122,96.5
"CCNC(=O)c1noc(-c2cc(C(C)C)c(O)cc2O)c1-c1ccc(CN2CCOCC2)cc1 [Luminespib (AUY-922, NVP-AUY922)]",16.9% and 29.2%,25.6,32.3,26,1.2,1.31,12.3,20.7
CCn1cc(C(=O)O)c(=O)c2cc(F)c(N3CCN(C)CC3)cc21 [Pefloxacin mesylate],97.5% and 101%,96.6,105,100,100,103,109,115
C[C@@H](C(=O)Nc1ccc(Cl)cc1)C1CCC(c2ccnc3ccc(F)cc23)CC1 (some centres not stated),77% and 77.9%,69.6,81,70.5,61.9,76.4,56.8,54.5
Cn1cc(C2=C(c3cn(CCCSC(=N)N)c4ccccc34)C(=O)NC2=O)c2ccccc21 [Ro 31-8220 Mesylate],4.21% and 2.6%,3.72,2.81,0.92,0.22,-0.01,0.07,2.11
Nc1nc(N)nc(-c2cc(Cl)ccc2Cl)n1 [Irsogladine],95.2% and 105%,97.1,102,113,101,103,108,101
Cc1ccc(Cl)c(Nc2ccccc2C(=O)O)c1Cl [Meclofenamate sodium],97.7% and 99.9%,96.9,97.2,96.4,96.8,98.5,105,99.4
CCOC(=O)c1ccc(NC(=O)O[C@H]2[C@H](OC(=O)Nc3ccc4c(c3)OCO4)[C@@H](OC(=O)Nc3ccc4c(c3)OCO4)[C@@H](OC)O[C@@H]2CO)cc1,89.5% and 99.2%,93.3,103,106,100,101,99.3,103
Cc1ccc2c(c1)c1c(n2CCc2ccc(C)nc2)CCN(C)C1 [Latrepirdine 2HCl],88.7% and 89.9%,80.2,73.8,82,74.4,84.6,73.7,76
